From the supplement of paper PMC11732987, “Enantioselective OTUD7B fragment discovery through chemoproteomics screening and high-throughput optimisation” (Communications Chemistry, 2025)

Columns and labels:
Assay in all cases: log2 ratio of Biotin-Ahx-Ub-VS probe labelling (fragment/DMSO); higher = less target engagement (more negative = stronger competition), active = hit call of the paper (q ≤ 0.05, log2 ratio ≤ -1)
Conditions in all cases: compound concentration: 200 uM; treatment time: 3 h
USP42 = biological target: T1, USP42 (UniProt Q9H9J4)
T1 sequence (whole entry): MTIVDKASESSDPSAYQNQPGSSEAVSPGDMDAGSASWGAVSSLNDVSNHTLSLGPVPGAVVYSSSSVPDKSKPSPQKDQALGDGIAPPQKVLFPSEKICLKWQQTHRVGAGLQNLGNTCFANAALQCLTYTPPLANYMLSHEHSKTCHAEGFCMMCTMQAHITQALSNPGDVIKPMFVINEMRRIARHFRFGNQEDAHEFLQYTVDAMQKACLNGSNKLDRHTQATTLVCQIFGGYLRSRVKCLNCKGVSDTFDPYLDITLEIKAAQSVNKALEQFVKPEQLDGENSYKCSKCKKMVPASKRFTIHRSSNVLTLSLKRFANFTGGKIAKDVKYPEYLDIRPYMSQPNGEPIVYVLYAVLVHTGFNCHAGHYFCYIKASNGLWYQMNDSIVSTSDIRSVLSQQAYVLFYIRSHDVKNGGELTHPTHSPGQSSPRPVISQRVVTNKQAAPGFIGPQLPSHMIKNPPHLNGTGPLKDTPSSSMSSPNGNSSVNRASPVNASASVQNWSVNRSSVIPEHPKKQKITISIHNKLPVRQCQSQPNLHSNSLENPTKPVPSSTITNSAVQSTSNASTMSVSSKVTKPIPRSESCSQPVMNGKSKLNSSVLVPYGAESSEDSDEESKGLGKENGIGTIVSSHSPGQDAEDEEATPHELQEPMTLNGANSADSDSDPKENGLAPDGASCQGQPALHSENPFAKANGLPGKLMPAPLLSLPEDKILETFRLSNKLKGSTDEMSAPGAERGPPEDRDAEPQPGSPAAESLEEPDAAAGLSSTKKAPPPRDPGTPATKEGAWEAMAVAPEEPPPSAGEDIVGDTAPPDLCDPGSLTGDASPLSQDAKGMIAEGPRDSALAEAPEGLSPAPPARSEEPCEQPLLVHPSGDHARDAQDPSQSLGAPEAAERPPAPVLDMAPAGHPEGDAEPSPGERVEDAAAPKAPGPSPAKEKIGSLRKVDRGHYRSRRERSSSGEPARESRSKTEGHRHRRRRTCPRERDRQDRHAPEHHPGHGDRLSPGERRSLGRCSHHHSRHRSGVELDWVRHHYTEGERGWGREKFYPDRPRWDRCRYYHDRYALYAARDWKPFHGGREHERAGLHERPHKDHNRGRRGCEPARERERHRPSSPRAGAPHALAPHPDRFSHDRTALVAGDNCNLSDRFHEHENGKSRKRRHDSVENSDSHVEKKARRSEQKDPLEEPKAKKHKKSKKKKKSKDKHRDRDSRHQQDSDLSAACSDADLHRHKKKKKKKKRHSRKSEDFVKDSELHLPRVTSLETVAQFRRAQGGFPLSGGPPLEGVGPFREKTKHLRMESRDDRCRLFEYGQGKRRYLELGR
Procedure, shortened: (§1)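 Average log2 ratios of fragment over vehicle were obtained by unpaired t-test from global-median-normalised Spectronaut label-free quantities. Proteins with ≥2 unique peptides were included. HEK293T lysate (495 µg per sample) was treated in triplicate with fragment at 200 µM or vehicle for 3 h, then with Biotin-Ahx-Ub-VS at 0.5 µM final for 1 h, and labelled DUBs were NeutrAvidin-enriched and run by diaPASEF LC-MS/MS.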

USP46 = USP46 (UniProt P62068)
Procedure, shortened: as §1

USP47 = biological target: T2, USP47 (UniProt Q96K76)
T2 sequence (whole entry): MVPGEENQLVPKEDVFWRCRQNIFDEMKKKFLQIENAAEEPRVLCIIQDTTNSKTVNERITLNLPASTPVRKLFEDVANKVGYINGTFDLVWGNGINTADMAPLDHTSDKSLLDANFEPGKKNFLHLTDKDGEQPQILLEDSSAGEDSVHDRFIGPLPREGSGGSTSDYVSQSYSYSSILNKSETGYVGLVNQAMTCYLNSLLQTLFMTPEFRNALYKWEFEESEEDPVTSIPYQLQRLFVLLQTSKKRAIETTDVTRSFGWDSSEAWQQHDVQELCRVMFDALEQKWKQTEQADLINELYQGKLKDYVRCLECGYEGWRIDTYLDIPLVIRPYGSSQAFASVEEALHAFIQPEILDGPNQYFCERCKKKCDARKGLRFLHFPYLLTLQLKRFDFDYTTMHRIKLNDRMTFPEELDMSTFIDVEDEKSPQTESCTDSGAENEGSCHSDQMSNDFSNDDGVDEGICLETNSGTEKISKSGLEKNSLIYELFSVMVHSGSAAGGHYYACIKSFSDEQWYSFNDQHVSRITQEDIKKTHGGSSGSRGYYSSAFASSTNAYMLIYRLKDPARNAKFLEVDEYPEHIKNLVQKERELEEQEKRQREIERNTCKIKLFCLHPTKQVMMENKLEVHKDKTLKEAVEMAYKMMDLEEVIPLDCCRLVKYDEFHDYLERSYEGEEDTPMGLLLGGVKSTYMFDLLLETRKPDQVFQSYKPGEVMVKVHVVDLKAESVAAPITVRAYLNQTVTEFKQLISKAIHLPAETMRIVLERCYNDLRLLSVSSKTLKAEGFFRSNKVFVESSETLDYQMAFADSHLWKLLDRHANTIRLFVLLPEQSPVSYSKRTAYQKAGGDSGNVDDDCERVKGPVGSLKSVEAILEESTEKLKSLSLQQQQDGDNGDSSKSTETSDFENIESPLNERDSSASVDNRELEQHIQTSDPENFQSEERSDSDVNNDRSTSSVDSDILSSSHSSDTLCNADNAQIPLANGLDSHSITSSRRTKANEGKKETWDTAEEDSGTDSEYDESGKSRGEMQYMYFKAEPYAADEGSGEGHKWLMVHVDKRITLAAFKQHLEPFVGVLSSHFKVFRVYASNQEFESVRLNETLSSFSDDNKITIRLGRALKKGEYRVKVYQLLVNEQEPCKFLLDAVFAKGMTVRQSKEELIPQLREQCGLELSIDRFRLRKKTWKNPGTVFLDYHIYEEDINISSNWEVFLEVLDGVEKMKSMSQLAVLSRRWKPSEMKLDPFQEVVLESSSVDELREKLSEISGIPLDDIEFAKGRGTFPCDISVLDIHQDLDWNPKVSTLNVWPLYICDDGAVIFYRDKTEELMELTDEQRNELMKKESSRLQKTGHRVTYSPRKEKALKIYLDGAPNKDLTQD
Procedure, shortened: as §1

USP48 = biological target: T3, USP48 (UniProt Q86UV5)
T3 sequence (whole entry): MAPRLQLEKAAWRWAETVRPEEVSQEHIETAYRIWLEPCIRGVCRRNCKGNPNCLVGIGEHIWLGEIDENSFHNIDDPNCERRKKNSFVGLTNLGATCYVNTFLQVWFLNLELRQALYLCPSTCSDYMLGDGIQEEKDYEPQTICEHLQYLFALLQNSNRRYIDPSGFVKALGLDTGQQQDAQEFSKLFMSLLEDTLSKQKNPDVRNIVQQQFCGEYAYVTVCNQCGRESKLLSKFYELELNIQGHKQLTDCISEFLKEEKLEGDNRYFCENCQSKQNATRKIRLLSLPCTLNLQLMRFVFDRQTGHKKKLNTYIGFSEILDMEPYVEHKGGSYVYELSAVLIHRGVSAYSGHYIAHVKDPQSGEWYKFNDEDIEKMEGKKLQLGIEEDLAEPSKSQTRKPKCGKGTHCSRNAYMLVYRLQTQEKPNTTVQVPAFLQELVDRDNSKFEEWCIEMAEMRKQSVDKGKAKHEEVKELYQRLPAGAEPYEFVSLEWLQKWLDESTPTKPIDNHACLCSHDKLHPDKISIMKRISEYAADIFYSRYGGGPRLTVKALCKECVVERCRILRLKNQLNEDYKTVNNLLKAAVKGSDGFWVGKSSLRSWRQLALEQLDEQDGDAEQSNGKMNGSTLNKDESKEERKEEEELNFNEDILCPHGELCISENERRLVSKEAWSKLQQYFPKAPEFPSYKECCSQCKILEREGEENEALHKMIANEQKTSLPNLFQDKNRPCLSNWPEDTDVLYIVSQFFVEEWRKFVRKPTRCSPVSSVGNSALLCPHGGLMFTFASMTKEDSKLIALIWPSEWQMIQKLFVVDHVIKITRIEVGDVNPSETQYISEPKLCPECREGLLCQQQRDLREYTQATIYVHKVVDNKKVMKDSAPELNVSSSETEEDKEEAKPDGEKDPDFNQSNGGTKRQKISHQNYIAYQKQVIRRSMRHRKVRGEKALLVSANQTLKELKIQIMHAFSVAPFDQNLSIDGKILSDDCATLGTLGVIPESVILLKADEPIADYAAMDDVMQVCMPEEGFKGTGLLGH
Procedure, shortened: as §1

USP5 = biological target: T4, USP5 (UniProt P45974)
T4 sequence (whole entry): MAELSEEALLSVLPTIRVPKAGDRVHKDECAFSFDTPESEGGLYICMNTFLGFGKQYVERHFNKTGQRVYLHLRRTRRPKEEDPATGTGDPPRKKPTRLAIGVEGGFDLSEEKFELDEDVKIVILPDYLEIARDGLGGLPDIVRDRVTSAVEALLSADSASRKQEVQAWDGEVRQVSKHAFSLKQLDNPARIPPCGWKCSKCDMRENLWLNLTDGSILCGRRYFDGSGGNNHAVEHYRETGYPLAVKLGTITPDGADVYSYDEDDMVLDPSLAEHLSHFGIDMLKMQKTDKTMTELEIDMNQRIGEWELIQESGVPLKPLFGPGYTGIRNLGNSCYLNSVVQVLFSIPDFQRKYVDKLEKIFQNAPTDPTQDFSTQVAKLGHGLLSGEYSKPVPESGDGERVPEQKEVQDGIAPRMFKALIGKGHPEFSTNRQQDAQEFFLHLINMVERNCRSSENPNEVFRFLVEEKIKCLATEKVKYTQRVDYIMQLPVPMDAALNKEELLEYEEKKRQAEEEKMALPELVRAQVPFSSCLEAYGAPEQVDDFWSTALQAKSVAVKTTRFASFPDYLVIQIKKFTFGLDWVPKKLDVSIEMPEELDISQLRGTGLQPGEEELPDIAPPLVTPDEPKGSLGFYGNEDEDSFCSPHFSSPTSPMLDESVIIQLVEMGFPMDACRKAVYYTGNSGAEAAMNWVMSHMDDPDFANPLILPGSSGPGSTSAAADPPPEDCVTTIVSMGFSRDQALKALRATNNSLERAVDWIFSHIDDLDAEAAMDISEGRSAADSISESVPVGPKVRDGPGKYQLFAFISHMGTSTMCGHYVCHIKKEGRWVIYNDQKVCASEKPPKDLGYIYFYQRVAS
Procedure, shortened: as §1

USP54 = USP54 (UniProt Q70EL1)
Procedure, shortened: as §1

USP7 = USP7 (UniProt Q93009)
Procedure, shortened: as §1

USP8 = biological target: T5, USP8 (UniProt P40818)
T5 sequence (whole entry): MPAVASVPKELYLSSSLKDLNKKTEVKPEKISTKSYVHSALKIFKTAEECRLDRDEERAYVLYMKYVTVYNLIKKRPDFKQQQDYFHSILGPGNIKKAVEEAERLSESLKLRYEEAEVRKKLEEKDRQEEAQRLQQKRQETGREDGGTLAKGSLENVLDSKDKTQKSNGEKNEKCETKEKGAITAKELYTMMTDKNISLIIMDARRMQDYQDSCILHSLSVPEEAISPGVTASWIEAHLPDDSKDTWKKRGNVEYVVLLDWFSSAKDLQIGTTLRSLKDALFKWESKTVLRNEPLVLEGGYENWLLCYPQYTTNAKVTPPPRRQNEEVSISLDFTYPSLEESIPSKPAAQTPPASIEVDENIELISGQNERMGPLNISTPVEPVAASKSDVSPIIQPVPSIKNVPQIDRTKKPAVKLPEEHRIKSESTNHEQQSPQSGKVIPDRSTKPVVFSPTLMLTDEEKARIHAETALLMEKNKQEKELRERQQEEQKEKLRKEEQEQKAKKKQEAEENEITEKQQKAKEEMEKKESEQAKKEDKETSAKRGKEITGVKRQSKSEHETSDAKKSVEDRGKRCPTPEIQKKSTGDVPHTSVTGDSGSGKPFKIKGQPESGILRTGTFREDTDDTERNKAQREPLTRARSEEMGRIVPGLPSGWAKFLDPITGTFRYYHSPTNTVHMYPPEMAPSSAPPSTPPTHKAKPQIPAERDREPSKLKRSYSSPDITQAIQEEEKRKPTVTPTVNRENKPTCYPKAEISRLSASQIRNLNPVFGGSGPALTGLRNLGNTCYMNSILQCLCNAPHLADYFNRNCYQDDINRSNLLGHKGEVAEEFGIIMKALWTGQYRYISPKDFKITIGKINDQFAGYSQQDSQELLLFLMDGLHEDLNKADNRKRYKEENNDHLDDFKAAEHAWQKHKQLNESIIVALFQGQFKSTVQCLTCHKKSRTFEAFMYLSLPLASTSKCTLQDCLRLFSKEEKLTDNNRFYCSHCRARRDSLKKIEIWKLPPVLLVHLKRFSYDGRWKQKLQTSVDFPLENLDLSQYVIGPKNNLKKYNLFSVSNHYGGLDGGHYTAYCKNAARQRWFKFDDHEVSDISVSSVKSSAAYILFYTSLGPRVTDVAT
Procedure, shortened: as §1

USP9X = USP9X (UniProt Q93008)
Procedure, shortened: as §1

UniProt O00487 = biological target: UniProt O00487
Procedure, shortened: as §1

Measured: log2 ratio of Biotin-Ahx-Ub-VS probe labelling

Sequence of USP7 (Q93009 whole entry, looked up): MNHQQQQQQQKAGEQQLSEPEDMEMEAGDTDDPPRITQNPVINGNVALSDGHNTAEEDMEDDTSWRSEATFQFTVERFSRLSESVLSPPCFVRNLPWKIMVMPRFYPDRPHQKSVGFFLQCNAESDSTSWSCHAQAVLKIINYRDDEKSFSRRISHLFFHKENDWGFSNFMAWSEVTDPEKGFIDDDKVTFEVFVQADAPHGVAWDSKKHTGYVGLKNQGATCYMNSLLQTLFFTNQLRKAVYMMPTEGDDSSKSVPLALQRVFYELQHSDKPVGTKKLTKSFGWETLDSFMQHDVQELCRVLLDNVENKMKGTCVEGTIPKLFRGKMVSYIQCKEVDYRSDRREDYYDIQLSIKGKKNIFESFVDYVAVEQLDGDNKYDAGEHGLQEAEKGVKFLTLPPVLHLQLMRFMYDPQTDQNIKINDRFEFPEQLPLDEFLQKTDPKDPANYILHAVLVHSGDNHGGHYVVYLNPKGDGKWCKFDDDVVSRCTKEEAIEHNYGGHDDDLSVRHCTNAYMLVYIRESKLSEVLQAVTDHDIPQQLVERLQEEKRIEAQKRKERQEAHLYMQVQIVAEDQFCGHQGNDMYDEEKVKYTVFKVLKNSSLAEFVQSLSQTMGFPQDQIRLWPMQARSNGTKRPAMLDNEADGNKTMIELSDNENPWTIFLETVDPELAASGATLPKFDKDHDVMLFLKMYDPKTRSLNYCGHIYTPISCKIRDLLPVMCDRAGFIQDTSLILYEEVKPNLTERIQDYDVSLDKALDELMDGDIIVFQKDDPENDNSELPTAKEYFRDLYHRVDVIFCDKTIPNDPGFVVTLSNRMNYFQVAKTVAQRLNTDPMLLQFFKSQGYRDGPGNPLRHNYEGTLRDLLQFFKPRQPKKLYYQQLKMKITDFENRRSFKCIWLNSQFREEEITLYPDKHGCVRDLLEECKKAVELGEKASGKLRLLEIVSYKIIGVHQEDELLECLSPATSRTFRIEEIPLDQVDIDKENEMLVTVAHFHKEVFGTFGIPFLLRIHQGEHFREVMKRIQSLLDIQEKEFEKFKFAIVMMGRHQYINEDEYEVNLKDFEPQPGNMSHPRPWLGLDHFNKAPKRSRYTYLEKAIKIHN
Sequence of UniProt O00487 (O00487 whole entry): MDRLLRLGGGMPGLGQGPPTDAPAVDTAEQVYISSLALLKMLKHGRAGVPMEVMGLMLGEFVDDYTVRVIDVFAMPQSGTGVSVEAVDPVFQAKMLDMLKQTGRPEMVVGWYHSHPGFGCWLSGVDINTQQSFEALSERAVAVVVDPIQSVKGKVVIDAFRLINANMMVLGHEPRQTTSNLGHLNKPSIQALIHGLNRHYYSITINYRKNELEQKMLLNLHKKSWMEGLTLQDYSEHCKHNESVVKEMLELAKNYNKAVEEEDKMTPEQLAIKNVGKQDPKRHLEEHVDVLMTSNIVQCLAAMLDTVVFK
Sequence of USP46 (P62068 whole entry): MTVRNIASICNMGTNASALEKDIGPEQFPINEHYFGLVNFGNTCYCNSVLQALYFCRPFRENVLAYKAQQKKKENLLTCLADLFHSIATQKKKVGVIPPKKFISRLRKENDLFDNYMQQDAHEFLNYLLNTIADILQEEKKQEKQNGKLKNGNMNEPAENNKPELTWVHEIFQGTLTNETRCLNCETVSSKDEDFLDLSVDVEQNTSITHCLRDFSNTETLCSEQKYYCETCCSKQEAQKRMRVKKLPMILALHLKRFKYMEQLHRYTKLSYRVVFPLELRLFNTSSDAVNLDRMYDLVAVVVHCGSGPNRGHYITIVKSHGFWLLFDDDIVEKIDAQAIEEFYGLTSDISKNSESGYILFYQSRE
Sequence of USP54 (Q70EL1 whole entry): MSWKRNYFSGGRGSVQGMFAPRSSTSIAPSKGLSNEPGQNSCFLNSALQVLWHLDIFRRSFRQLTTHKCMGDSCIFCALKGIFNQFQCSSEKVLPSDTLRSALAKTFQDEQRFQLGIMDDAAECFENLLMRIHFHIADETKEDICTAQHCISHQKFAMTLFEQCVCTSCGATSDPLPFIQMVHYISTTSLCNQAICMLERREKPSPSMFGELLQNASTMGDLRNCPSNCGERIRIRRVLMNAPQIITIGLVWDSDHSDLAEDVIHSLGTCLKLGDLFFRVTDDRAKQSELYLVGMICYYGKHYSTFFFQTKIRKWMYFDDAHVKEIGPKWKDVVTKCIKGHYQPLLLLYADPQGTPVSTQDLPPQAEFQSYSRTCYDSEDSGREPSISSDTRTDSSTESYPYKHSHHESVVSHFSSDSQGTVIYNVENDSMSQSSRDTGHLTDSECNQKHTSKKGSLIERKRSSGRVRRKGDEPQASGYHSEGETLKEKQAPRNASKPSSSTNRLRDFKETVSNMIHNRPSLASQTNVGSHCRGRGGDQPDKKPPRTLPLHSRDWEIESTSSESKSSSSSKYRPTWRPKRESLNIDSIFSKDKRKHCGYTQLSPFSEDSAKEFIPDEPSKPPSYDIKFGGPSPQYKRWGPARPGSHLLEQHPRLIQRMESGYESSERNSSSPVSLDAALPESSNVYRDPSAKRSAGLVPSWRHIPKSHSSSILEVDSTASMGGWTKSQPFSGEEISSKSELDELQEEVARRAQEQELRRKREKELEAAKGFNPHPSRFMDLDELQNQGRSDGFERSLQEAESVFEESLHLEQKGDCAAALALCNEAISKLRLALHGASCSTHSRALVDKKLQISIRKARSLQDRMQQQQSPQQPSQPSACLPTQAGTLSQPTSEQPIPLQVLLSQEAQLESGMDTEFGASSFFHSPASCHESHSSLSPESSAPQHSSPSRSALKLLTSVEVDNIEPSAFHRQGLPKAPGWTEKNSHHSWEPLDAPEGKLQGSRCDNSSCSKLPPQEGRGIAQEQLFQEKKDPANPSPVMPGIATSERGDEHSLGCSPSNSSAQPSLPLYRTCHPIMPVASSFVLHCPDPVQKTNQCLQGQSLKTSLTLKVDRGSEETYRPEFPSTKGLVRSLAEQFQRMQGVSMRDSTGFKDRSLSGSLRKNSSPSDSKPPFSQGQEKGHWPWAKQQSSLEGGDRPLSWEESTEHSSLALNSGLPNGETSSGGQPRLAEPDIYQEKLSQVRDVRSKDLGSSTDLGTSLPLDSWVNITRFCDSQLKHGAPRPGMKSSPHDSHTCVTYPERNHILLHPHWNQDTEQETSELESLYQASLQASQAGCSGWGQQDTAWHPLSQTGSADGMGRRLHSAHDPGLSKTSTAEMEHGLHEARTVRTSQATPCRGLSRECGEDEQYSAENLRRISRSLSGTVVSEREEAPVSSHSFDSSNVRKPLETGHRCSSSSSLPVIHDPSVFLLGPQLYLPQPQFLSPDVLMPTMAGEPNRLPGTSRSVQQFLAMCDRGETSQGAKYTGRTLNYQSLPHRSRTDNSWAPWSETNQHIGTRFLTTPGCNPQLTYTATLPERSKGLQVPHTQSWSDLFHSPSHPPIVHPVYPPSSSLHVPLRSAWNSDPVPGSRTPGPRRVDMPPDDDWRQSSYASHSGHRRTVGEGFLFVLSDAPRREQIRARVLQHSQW

Cc1nc(CN2CCN(C(=O)CCl)CC2)cs1
inactive: USP42 0.251 | USP46 -0.246 | USP47 -0.236 | USP48 -0.0313 | USP5 -0.643 | USP54 -0.00411 | USP7 -0.473 | USP8 -0.444 | USP9X -0.168 | UniProt O00487 -0.171
